From PubChem
Shown are actives, neighbours in structure and some others; about 0.76% of the full set was active somewhere.
PrP 5UTR inh: suppresses PrP 5' UTR mRNA reporter expression; cell-based PrP 5' UTR mRNA reporter, plate reader; inhibition, % (concentration not given with the values); 0.35% of 340,000 active; in the data active = inhibition above about 52%; note: 0 = median of the neutral control wells
Mtb bLac sens: beta-lactam sensitization of Mtb H37Rv | M. tuberculosis H37Rv growth with meropenem, percent inhibition | inhibition, % at 25 µM | 0.27% of 330,000 active | AID 434955;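 note: growth measured after seven days incubation then overnight dye step; 0% = bacteria only wells and 100% = bacteria with antibiotic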
Vc quorum ag-1: quorum light induction in luxS cqsA deficient V. cholerae | 0.16% of 350,000 active | V. cholerae BH1578 lux reporter, luminescence, 6 h | activation, % at 18.7 µM | AID 588436; in the data active = activation mostly above about 9.7%, no sharp cut-off
FadD28 binding: blocks FadD28 binding to the bisubstrate probe; AID 588549; fluorescence polarization; 0.22% of 360,000 active; inhibition, % at 12.5 µM; in the data active = inhibition above about 8.5%, passing the limit was not always enough
Rv3671c protease: inhibitors of M. tuberculosis serine protease Rv3671c. P9WHR9. inhibition, % at 5.96 µM. 0.048% of 320,000 active; in the data active = inhibition above about 38%;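 note: extracellular domain of Rv3671c used as enzyme; 0% = enzyme with DMSO and 100% = no enzyme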
Mtb UGM inh: blocks M. tuberculosis UGM enzyme; P9WIQ1; purified UGM, fluorescence polarization probe displacement; inhibition, % at 10 µM; 0.06% of 320,000 active; in the data active = inhibition above about 10%, passing the limit was not always enough
Target sequence (P9WIQ1 whole entry, looked up): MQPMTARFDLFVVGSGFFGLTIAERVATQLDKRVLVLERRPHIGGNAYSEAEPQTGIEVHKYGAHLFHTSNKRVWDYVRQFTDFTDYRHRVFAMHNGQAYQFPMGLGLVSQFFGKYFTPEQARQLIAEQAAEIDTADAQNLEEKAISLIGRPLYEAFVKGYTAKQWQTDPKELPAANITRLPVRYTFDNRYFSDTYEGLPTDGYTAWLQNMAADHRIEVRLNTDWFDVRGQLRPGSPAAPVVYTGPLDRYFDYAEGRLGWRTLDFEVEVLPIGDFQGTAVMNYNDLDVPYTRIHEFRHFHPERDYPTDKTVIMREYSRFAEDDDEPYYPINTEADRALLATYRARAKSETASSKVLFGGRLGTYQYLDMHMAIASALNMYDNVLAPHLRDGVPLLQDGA
Vc quorum ag-2: inducers of V. cholerae quorum light production without autoinducers | V. cholerae BH1578 lux reporter, luminescence, 6 h | 620 tested, under 10 active | AID 602243 | activation, % at 50 µM | shares compounds with Vc quorum ag-1
HeLa 24h tox: cytotoxicity in HeLa cells at 24 hours; shares compounds with Vc quorum ag-1; HeLa viability, CellTiter-Glo ATP luminescence; activity change, negative = cytotoxicity, % at 35 µM; 25 tested, under 10 active;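 active = signal drop with fitted half-maximal concentration at or below twice the highest valid dose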
The depositor's hits bear a star; i = inactive; . = no result given; + = active, no number. Unless noted, the rule behind the calls is not given here.

SMILES | PrP 5UTR inh | Mtb bLac sens | Vc quorum ag-1 | FadD28 binding | Rv3671c protease | Mtb UGM inh | Vc quorum ag-2 | others
CN(C)CC(C)(C)CNC(=O)c1cc(=O)c2ccccc2o1 | -10.0 | 0.0 | 12.5 | 0.7 | 10.0 | 1.4 | 0.0
COc1ccc(NC(=O)CCS(=O)(=O)c2ccc3c(c2)CCCN3C(C)=O)cc1Cl | -22.7 | 3.7 | 16.7* | -0.6 | -8.2 | -0.2 | 3.6
COc1ccc(NS(=O)(=O)c2ccc3c(c2)Cc2ccccc2-3)cn1 | -29.4 | -7.6 | 1.2 | -2.2 | -18.5 | -0.9 | .
Cn1c(CNC(=O)c2ccco2)nnc1SCC(=O)Nc1ccc(Cl)cc1 | 0.3 | -5.2 | i | -0.4 | 5.7 | 1.5 | .
O=C(COc1cccc(Cl)c1)Nc1ccccc1N1CCCCC1 | -19.5 | 9.2 | 19.3 | -3.5 | 7.0 | . | 0.0
CCOC(=O)Cn1nc(C)n(-c2ccc(C(C)C)cc2)c1=O | -16.0 | 2.8 | 14.3 | 0.1 | -4.6 | -0.6 | 0.1
CCCCn1nnnc1NCc1ccc(N(CC)CC)cc1 | -12.3 | 1.2 | 366.4* | -2.5 | -1.1 | -0.5 | i
C[C@@H]1CN([C@@H](C)CO)C(=O)c2cc(N(C)C)ccc2O[C@@H]1CN(C)S(C)(=O)=O | -9.8 | 10.3 | 1.2 | -0.9 | 7.0 | -2.9 | .
COc1ccccc1NC(=O)COC(=O)c1ccc2c(c1)OCCO2 | -18.3 | 2.3 | 52.2* | -3.1 | 0.8 | 2.8 | 6.9
CCC(=O)N(CC)c1nc(-c2cc(OC)ccc2OC)cs1 | -8.8 | 4.9 | 15.4* | 0.1 | -4.3 | 0.2 | 1.5
Cc1csc(NC(=O)Cc2nn(C)c(=O)c3ccccc23)n1 | -32.2 | -12.0 | 25.0* | -1.7 | 2.3 | -0.4 | 0.0
O=C(NCC1CCCO1)c1ccc2c(c1)C(=O)N(c1cccc([N+](=O)[O-])c1)C2=O (stereo not drawn) | -3.0 | -1.1 | 0.4 | -0.4 | 0.0 | 1.9 | .
COc1ccccc1NC(=O)COC(=O)c1cn(C)c2ccccc12 | -11.3 | 6.3 | + | -0.7 | -19.6 | 1.3 | 267.8
COc1cc2c(c(OC)c1OC)-c1ccc(O)c(=O)cc1[C@@H](NC(C)=O)CC2 | -0.1 | 2.6 | -0.5 | -0.5 | 11.4 | 5.1 | .
CCOc1ccc(C(=O)OCC(=O)N2CCCC2)cc1 | -26.0 | 3.5 | 25.0* | -1.1 | 4.7 | -2.2 | 7.8
C=CCn1c(=O)c(C(=O)NC(C)c2ccccc2)c(O)c2ccccc21 (stereo not drawn) | -18.9 | -2.2 | 450.8* | -4.3 | -4.0 | -0.7 | 0.1
COc1ccccc1NC(=O)COC(=O)c1cc(C)oc1C | -30.9 | 3.2 | . | 0.0 | -3.7 | -0.4 | i
O=c1cc(C23CC4CC(CC(C4)C2)C3)[nH][nH]1 | -39.1 | 6.3 | -1.5 | -3.6 | -0.7 | -2.4 | .
COc1ccc(OC)c(NC(=O)COC(=O)c2cc3c(s2)CCC3)c1 | 0.3 | 69.1 | 21.9 | 1.1 | -11.3 | -2.4 | 2.1
CCSc1nnc(NC(=O)c2ccc3ccccc3n2)s1 | -58.7 | 90.0 | 25.0 | 1.9 | -11.1 | 2.4 | 0.0
CCn1cc(C(=O)NC2CCCCC2C)c(=O)c2ccc(C)nc21 (stereo not drawn) | -15.7 | -2.4 | 30.0* | -0.9 | -7.7 | 0.4 | 0.0
COc1ccccc1C(=O)Oc1cc(C)[nH]c(=O)c1[N+](=O)[O-] | -5.5 | 0.7 | i | -0.7 | 3.9 | 1.8 | .
N#CCSc1ccccc1NC(=O)COC(=O)CCNC(=O)c1ccc([N+](=O)[O-])cc1 | -7.0 | . | 9.3 | -2.0 | . | . | -0.1
COc1cc(/C=C2\CCc3c2nc2ccccc2c3C(=O)O)cc(OC)c1OC | -18.9 | 5.8 | i | 5.7 | 8.0 | -0.6 | .
COc1ccccc1NC(=O)COC(=O)c1cc2c(s1)CCC2 | -5.2 | . | . | -3.3 | . | . | i | HeLa 24h tox=4.5
CCOc1ccc(CNc2nnnn2C)cc1 | -28.4 | -1.3 | + | 1.6 | 0.6 | 0.8 | i
CCC(C)Cn1c(S(=O)(=O)O)nc2ccccc21 (stereo not drawn) | -7.4 | -3.5 | 24.3 | -2.4 | 1.2 | -0.5 | -0.1
O=C1C(=O)N(Cc2ccco2)C(c2cccc(Cl)c2)/C1=C(\O)c1ccc2c(c1)OCCO2 (stereo not drawn) | -7.4 | -2.6 | 12.5 | -6.1 | -2.1 | 0.5 | 0.4
